Source: the supplement of paper PMC13380429
Values without a mark were called inactive.

System: Vero E6 infected with SARS-CoV-2
Assay: inhibition of SARS-CoV-2 cytopathic effect; higher = more antiviral protection, active = above 15
Settings: 48 h

Row | SMILES | inhibition of SARS-CoV-2 cytopathic effect (1 nM) [%] | inhibition of SARS-CoV-2 cytopathic effect (8.33 nM) [%] | inhibition of SARS-CoV-2 cytopathic effect (100 nM) [%] | inhibition of SARS-CoV-2 cytopathic effect (833.33 nM) [%] | inhibition of SARS-CoV-2 cytopathic effect (10000 nM)
1 | CC(C)[C@H](N)C(=O)OCC(CO)OCn1cnc2c(=O)nc(N)[nH]c21 (mixture of isomers) [valganciclovir] | 6.98 | 8.27 | 4.51 | 8.72 | 1.96%
2 | CCn1cc(C(=O)O)c(=O)c2ccc(-c3ccncc3)cc21 [rosoxacin] | -1.03 | -0.12 | -1.66 | -2.14 | 3.73%
3 | CCCCCCCCN=c1ccn(CCCCCCCCCCn2ccc(=NCCCCCCCC)cc2)cc1 [octenidine] | 0.26 | 2.35 | 0 | -7.17 | -19.8%
4 | O=C(Nc1cnn2ccc(N3CCC[C@@H]3c3cc(F)ccc3F)nc12)N1CC[C@H](O)C1 [larotrectinib] | 1.44 | 4.14 | 3.48 | -0.49 | 2.41%
5 | O=C(OCCO)c1ccccc1O [2-hydroxyethyl-salicylate] | 0.19 | 1.56 | -0.09 | 0.15 | -2.92%
6 | Cn1cc(-c2ccc3nnc(Sc4ccc5ncccc5c4)n3n2)cn1 | 0.46 | -0.33 | -1.37 | -0.25 | 3.33%
7 | COc1cc(Br)c(S(=O)(=O)Nc2ccc(Cl)c(O[C@@H]3CCN(C)C3)c2)cc1OC | 1.45 | 1.7 | -0.06 | -0.33 | -0.58%
8 | C1=N/C2=N/c3ccc(OCCN4CCCC4)c(c3)COC/C=C/COCc3cccc(c3)C(=C1)N2 [pacritinib] | -0.44 | 0.71 | 0.95 | 0.27 | -15%
9 | OC[C@H]1O[C@H](O[C@H]2[C@H](O)[C@@H](O)[C@H](O)O[C@@H]2CO)[C@H](O)[C@@H](O)[C@@H]1O [D-(+)-maltose] | -1.05 | -1.49 | -0.09 | -1.17 | -3.27%
10 | CC(C)(Sc1cc(C(C)(C)C)c(O)c(C(C)(C)C)c1)Sc1cc(C(C)(C)C)c(O)c(C(C)(C)C)c1 [probucol] | -0.06 | 2.66 | 0.1 | -0.2 | 1.98%
11 | CC1=C(C(=O)OC2CCCCC2)C(c2ccc([N+](=O)[O-])cc2)C2=C(CC(C)(C)CC2=O)N1 (stereo not given) | -1.14 | -1.2 | -1.86 | 1.14 | 23.1% (active)
12 | C#C[C@]1(O)CC[C@H]2[C@@H]3CCC4=CC(=O)CC[C@@H]4[C@H]3CC[C@@]21C [Norethindrone (Norethisterone)] | -1.49 | -0.9 | -1.69 | 1.37 | 2.33%
13 | Nc1c2ccccc2nc2ccccc12 [9-aminoacridine] | -6.32 | 1.57 | -3.73 | 0.13 | -28.3%
14 | COc1cccc(OC)c1OCCNC[C@H]1COc2ccccc2O1 | -0.3 | 0.6 | 0.45 | 0 | 0.85%
15 | O=c1c(-n2ccnn2)c[nH]n1-c1cc(N2CCOCC2)ncn1 [molidustat] | 1.15 | -0.02 | -0.4 | 3.64 | 2.32%
16 | c1cc(CN2CCCCC2)cc(OCCCNc2nc3ccccc3s2)c1 [zolantidine] | 0.78 | 3.51 | 1.37 | 4.09 | 4.6%
17 | O=C(O)CCC(=O)OC[C@@H](NC(=O)C(Cl)Cl)[C@H](O)c1ccc([N+](=O)[O-])cc1 [chloramphenicol-sodium-succinate] | 3.1 | -0.01 | 2.32 | 3.18 | 1.6%
18 | O=C1NC(=O)/C(=C/c2cccc(C(F)(F)F)c2)S1 | 0.25 | 2.25 | 1.98 | -0.59 | -1.22%
19 | CC(C)[C@H](CO)Nc1nc(Nc2cccc(Cl)c2)c2ncn(C(C)C)c2n1 [purvalanol-A] | -1.59 | -0.55 | -0.26 | 2.68 | -2.25%
20 | CC(C)C[C@H](NC(=O)OCc1ccccc1)C(=O)N[C@@H](C[C@@H]1CCNC1=O)C(O)S(=O)(=O)O (stereo not given in full) [GC376 sodium] | 0.45 | -0.81 | 0.28 | -0.83 | 70.6% (active)
21 | O=C1C=C2C=C[C@@H]3C[C@@]2(O1)[C@H]1CCCCN31 [securinine] | 0.7 | 3.64 | 2.11 | 7.21 | 18.4% (active)
22 | COC(=O)c1ccc2c(c1)NC(=O)/C2=C(\Nc1ccc(N(C)C(=O)CN2CCN(C)CC2)cc1)c1ccccc1 [nintedanib] | -1.36 | -3 | -0.71 | 0.19 | 0%
